The values that follow come from PubChem BioAssay (NCATS).

Experiment [1] concerns the target Cytochrome P450 3A7 (Homo sapiens) (UniProt P24462). Briefly: Cytochrome P450 family 3 subfamily A member 7 (CYP3A7) small molecule antagonists: luciferase biochemical qHTS assay (AID 1963596). Also: % is scaled to controls: 0 for no effect and ±100 for the full control effect; nearly all actives have a fitted effect of over 40% in size. In a few lines:
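Enzyme-substrate mix + cpd (DMSO), 10 min RT; + NADPH regen system, 1 h RT; + luciferin detection reagent, 20 min RT; luminescence read. Proluciferin substrate, P450-Glo format, 1536-well qHTS.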

Experiment [2] is described as follows: Viability qHTS for spleen associated tyrosine kinase inhibitor (SYKi) naive MV4-11 cells (AID 1963823). Also: nearly all actives have a fitted effect of over 40% in size. Also: potency is read from the fitted curve at half-maximal effect. The gist of the method: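 SYKi-naive MV4-11 AML cells, 500 per well, were exposed to library compounds for 72 hr at 37 C, 5% CO2. Viability was then read by CellTiter-Glo luminescence after 10 min at room temperature.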
(In general: In qHTS, concentration-response curves come from the screen itself.)

Experiment [3] is described as follows: Viability qHTS for spleen associated tyrosine kinase inhibitor (SYKi) drug resistant MV4-11 cells (AID 1963824). Also: nearly all actives have a fitted effect of over 35% in size. Also: potency is read from the fitted curve at half-maximal effect. The gist of the method: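 SYK-inhibitor-resistant MV4-11 AML cells were seeded at 500 per well onto compound and cultured 72 hours (37 °C, 5% CO2). CellTiter-Glo was then added, and after 10 min at room temperature, luminescence gave viability.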

The nature of experiment [4]: Cellular viability qHTS for adrenocortical cancer (ACC) cell line SW-13 (AID 1963989). Also: nearly all actives have a fitted effect of over 65% in size. Also: potency is read from the fitted curve at half-maximal effect.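 As to activity (max response): cells grown in serum-free medium with ITS supplement; % is scaled to controls: 0 for no effect and ±100 for the full control effect.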 The conditions noted are these: SW-13 ACC cells viability, CellTiter-Glo, 48 h; activity (max response): hits give low values. The gist of the method:
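Compound titrations (up to 46 uM final, in DMSO) were applied to SW-13 cells for 48 h at 37C/5% CO2. Reading used CellTiter-Glo after 20 min at room temperature; fitted curves yielded IC50 and efficacy.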

Experiment [5] in a line: Cellular viability qHTS for adrenocortical cancer (ACC) cell line NCI-H295R (AID 1963990). Also: nearly all actives have a fitted effect of over 60% in size. Also: potency is read from the fitted curve at half-maximal effect.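 As to activity change, negative = viability loss: 0% = DMSO only wells and -100% = full killing with cytotoxic reference compound.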 In a few lines:
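Readout: CellTiter-Glo luminescence, 20 min RT. Exposure: 48 h, 37C/5% CO2. Cells: NCI-H295R, ITS-DMEM serum-free. Range: up to 46 uM. Analysis: 4PL fit, IC50 plus efficacy.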

Where “and” joins values, the source holds several entries; their conditions need not be identical. Identical values can stand only once. Results filed as inconclusive are left out. A number with no mark means an inactive call. Calls of active or inactive are those of the source. Calls follow the shape of the dose curve; as a rule, active = well fitted curve in the direction sought with a large enough effect; inconclusive = small, poorly fitted or top-dose-only effect, or another doubt; inactive = no such curve, though single readings can be large; an effect the other way counts as inactive or inconclusive.

Sequence of Cytochrome P450 3A7 (Homo sapiens) (P24462 whole entry, looked up): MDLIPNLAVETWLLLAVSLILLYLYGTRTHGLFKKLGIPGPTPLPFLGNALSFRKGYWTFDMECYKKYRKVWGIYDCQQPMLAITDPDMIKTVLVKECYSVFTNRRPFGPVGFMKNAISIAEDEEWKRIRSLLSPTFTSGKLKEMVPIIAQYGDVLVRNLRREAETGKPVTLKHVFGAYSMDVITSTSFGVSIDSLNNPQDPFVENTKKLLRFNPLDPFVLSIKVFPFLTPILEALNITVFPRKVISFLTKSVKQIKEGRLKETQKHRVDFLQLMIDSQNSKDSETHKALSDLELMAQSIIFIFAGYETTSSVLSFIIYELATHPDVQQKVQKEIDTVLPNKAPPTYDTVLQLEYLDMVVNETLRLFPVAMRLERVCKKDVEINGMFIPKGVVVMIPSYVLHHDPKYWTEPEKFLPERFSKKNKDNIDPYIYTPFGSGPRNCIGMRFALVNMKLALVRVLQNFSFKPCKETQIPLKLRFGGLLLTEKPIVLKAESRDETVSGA

Turning to `CN1CCOC(c2ccccc2)c2ccccc2C1` (stereo not given), the Potency entry in experiment [1], in experiment [2], in experiment [3] and in experiment [5] was “inactive” in each case. In addition, the activity (max response) in experiment [4] is -0.385%.

On to `CN(C)[C@@H]1C(=O)C(C(=O)NCN2CCCC2)=C(O)[C@@]2(O)C(=O)C3=C(O)c4c(O)cccc4[C@@](C)(O)C3C[C@@H]12` (stereo not given in full), for which the Potency result in experiment [1], in experiment [2], in experiment [3] and in experiment [5] was “inactive” each time. In experiment [4], the activity (max response) is -7.75%.

Consider `NC1CCN(c2nc3c(cc2F)c(=O)c(C(=O)O)cn3-c2ccc(F)cc2F)C1` (stereo not given), for which the Potency result in experiment [1], in experiment [2], in experiment [3] and in experiment [5] was “inactive” in each case. In experiment [4], the activity (max response) is -6.92%.

As for `O=C(O)CC(O)C(=O)O` (stereo not given), the Potency entry in experiment [1], in experiment [2], in experiment [3] and in experiment [5] was “inactive” throughout. Also, in experiment [4], the activity (max response) was 12.9%.

As for `O=C1O[C@H](CO)[C@@H](O)[C@H](O)[C@H]1O`, the Potency entry in experiment [1], in experiment [2], in experiment [3] and in experiment [5] was “inactive” in each case. Further, in experiment [4], the activity (max response) was 5.91%.

For the compound `O=C(c1ccccc1)C(O)c1ccccc1` (stereo not given), the Potency entry in experiment [1], in experiment [2], in experiment [3] and in experiment [5] was “inactive” throughout. Also, the activity (max response) in experiment [4] was 11.7%.

As to `N=C(N)N1CCc2ccccc2C1`, the activity change, negative = inhibition in experiment [1] is 2.18% [at 4.83 µM]. Moreover, in experiment [2], the viability (% of control) is 81.1% [at 4.97 µM]. The viability, % of control in experiment [3] is 96.6% [at 4.97 µM]. Besides, in experiment [4], the activity (max response) was -5.8%. The activity change, negative = viability loss in experiment [5] is -6.61% [at 3.81 µM].

On to `CC(=O)N[C@@H](Cc1ccc(O)cc1)C(=O)O`, for which the Potency result in experiment [1], in experiment [2], in experiment [3] and in experiment [5] was “inactive” throughout. For the same compound, the activity (max response) in experiment [4] was -8.88%.

Consider `CC(C)c1c2cc(-c3ccnc(NC4CCC(NC5CCOCC5)CC4)n3)ccc2nn1C` (stereo not given), for which the Potency result in experiment [1] is “inactive”. The Potency in experiment [2] was 130 nM (active) and 105 nM (active); in experiment [3], 116 nM (active) and 83.3 nM (active); in experiment [4], 282 nM (active); in experiment [5], 447 nM (active).

As to `O=C(O)CCCC[P+](c1ccccc1)(c1ccccc1)c1ccccc1`, the Potency result in experiment [1], in experiment [2], in experiment [3] and in experiment [5] was “inactive” in each case. Further, the activity (max response) in experiment [4] is 2%.

With `COc1ccccc1N1CCN(CC(O)COc2cc(OC)c(OC)c(OC)c2)CC1` (stereo not given), the Potency result in experiment [1], in experiment [2], in experiment [3] and in experiment [5] was “inactive” in each case. In addition, the activity (max response) in experiment [4] was 13.2%.

On to `Cc1nnc(C(C)C)n1C1CC2CCC(C1)N2CC[C@H](NC(=O)C1CCC(F)(F)CC1)c1ccccc1` (stereo not given in full), for which the Potency entry in experiment [1], in experiment [2], in experiment [3] and in experiment [5] was “inactive” each time. Also, in experiment [4], the activity (max response) was 2.32%.

Turning to `Cc1ccc2ccc(Cl)cc2n1`, the Potency entry in experiment [1], in experiment [2], in experiment [3] and in experiment [5] was “inactive” in each case. In addition, in experiment [4], the activity (max response) is 15.8%.

Take `Cc1cccc(C)c1OCC(C)N` (stereo not given): the Potency entry in experiment [1], in experiment [2], in experiment [3] and in experiment [5] was “inactive” throughout. Also, the activity (max response) in experiment [4] was 2.1%.

In the case of `CN1CCN(C(c2ccccc2)c2ccccc2)CC1`, the Potency entry in experiment [1], in experiment [2], in experiment [3] and in experiment [5] was “inactive” in each case. For the same compound, in experiment [4], the activity (max response) is -4.21%.
